The values that follow come from PubChem BioAssay AID2315 (National Center for Advancing Translational Sciences (NCATS), 2010).

In all, about 290,000 compounds went through this assay and about 27,000 (9.3%) were called active. Cut-off read from the data, not from the text of the source: active = inhibition mostly above about 28% (no sharp cut-off); inactive = mostly below about 43%. For the sample, actives were picked, then their nearest neighbours and some compounds at random.

For orientation: inhibition means the drop in the measured response relative to a control, in per cent.

This experiment is described as follows: A qHTS for Small Molecule Inhibitors of Shiga Toxin. Note: 0% is about no effect. The following applies: Vero cells, Shiga toxin protein synthesis inhibition reporter; at 38.7 µM, hits give high values. A general note: Quantitative high-throughput screening tests each substance at several concentrations.
Regarding `COc1ccc(C(=O)Nc2cccnc2)cc1C(=O)Nc1cccnc1`, the inhibition is 9.57% (inactive).
The same measure for `CCCOc1ccc(Cn2ccnc2)cc1[N+](=O)[O-]`: -8.54% (inactive).
Turning to `CCOc1ccc(NC(=S)N2CCCCCC2)cc1`, the inhibition is 29.7% (inactive).
In the case of `Cc1ccc(C)c(NC(=O)c2ccc3nccnc3c2)c1`, the inhibition is 19.7% (inactive).
In the case of `O=C(Nc1ccncc1)c1ccccc1[N+](=O)[O-]` it was 5.85% (inactive); in that of `COc1ccc(C(=O)Nc2nncs2)c(OC)c1`, 62.3% (active); in that of `Cc1nc2cc(-c3ccc(F)cc3)nn2c(N2CCOCC2)c1C`, 62.6% (inactive).
The same measure for `Cc1ccc(OCC(=O)c2cc(C)n(Cc3ccco3)c2C)c([N+](=O)[O-])n1`: 50.3% (active); for `COC(=O)c1ccc(NC(=O)c2cc3c(CO)cnc(C)c3oc2=Nc2cccc(C(N)=O)c2)cc1`: -1.8% (inactive).
Consider `Cc1nc(C)c(-c2csc(NCCc3ccccc3)n2)s1`, for which the inhibition was 13.4% (inactive).
For the compound `Cc1onc(NC(=O)c2ccc([N+](=O)[O-])o2)c1Br`, the inhibition was 71.2% (active).
As to `CN=C1S/C(=C\c2c(OC)cc(OC)cc2OC)C(=O)N1C`, the inhibition was -8.5% (inactive).
Regarding `C/C(=N/NC(=O)c1ccc(Br)o1)c1ccc(C)o1`, the inhibition is 91.6% (active).
In the case of `COc1ccc(S(=O)(=O)N2CCN(C(=O)N(C)C)C2C)cc1` (centres undefined) it was -15.4% (inactive); in that of `COC(=O)CN1C(=O)[C@H]2[C@@H](/C=C/c3ccccc3)N3C(=O)CN(Cc4ccccc4)C(=O)[C@@]3(Cc3ccccc3)[C@H]2C1=O`, -2.54% (inactive); in that of `CCCc1nc(-c2cc3cc(C)ccc3[nH]c2=O)no1`, -2.41% (inactive).
The same measure for `CC(C)[C@H](NC(=O)N1c2ccccc2NC(=O)[C@@H]1C(C)C)C(=O)N[C@H](C(=O)O)c1ccccc1`: 3.44% (inactive).
The same measure for `CC(=O)Nc1ccccc1NC(=O)c1cc(C)cc(C)c1`: -6.09% (inactive).
Regarding `CCCCCCSc1nsc(N)n1`, the inhibition was 59.2% (active).
For `COc1ccc(C2=NS(=O)(=O)N(C)C(C(=O)N(C)Cc3ccccc3)=C2)cc1`, the inhibition is 0.266% (inactive).
`O=C(NCCc1ccc(Cl)cc1Cl)c1cc([N+](=O)[O-])c[nH]c1=O`: the inhibition was -2.76% (inactive).
The same measure for `CCOc1ccc(N(C)S(=O)(=O)c2cnc[nH]2)cc1`: 10.4% (inactive); for `COc1cc(/C=C2/C(=O)ON=C2C)ccc1OCc1ccccc1F`: 145% (active); for `Cc1ccc(SCC(=O)c2sc(-c3ccccc3)nc2C)cc1`: -2.76% (inactive).
For `Cc1ccccc1N1CCN(C2CCCN(C(=O)c3ocnc3C)C2)CC1` (centres undefined), the inhibition is -9.46% (inactive).
In the case of `CCc1ccc(-c2cc(C(=O)NCc3ccco3)c3ccccc3n2)s1` it was 41.4% (inactive).
As to `O=C(Cc1csc(Nc2nc(=S)[nH]c3ccccc23)n1)NCCCN1CCN(c2cccc(Cl)c2)CC1`, the inhibition was 15.7% (inactive).
In the case of `Cc1ccc(-n2c(SCC(=O)NCCC3=CCCCC3)nc3n[nH]c(C)c3c2=N)cc1Cl` it was -4.66% (inactive); in that of `O=C1N=C(N2CCc3ccccc3C2)S/C1=C\c1ccc(O)cc1`, 33% (inactive); in that of `Cc1cccc(N(C(=O)c2sc(C)nc2C)C(C(=O)NCC2CCCO2)c2ccccc2)c1` (centres undefined), -10.3% (inactive).
In the case of `Brc1ccc(-c2noc(-c3ccccc3)n2)o1` it was 139% (active).
In the case of `COc1ccccc1Nc1cc(C(=O)NCCCN(C)C2CCCCC2)c2ccccc2n1` it was -10.8% (inactive); in that of `O=C(COCc1cc(-c2ccc3c(c2)OCO3)on1)N1CCN(c2cccc(Cl)c2)CC1`, 4.57% (inactive).
As to `CCOc1ccccc1-c1cc(C(=O)N2CCOCC2)c2ccccc2n1`, the inhibition was -10.7% (inactive).
The same measure for `COc1ccc(NC(=O)Cn2ncn3c(cc4ccccc43)c2=O)c(OC)c1OC`: -6.32% (inactive); for `Cc1oc2nc(SCC(=O)Nc3ccc(S(N)(=O)=O)cc3)nc(NC(=O)c3ccccc3)c2c1C`: -13.4% (inactive).
In the case of `Nc1[nH][nH]c(=O)c1N=Nc1ccc2c(c1)OCO2` it was 74.5% (active); in that of `CCOc1ccc(C(=O)NC(=S)Nc2ccc(NC(=O)C(C)C)cc2)cc1[N+](=O)[O-]`, -4.8% (inactive); in that of `O=CN1CCN(C2CC(=O)N(c3ccc4c(c3)OCO4)C2=O)CC1` (centres undefined), 19.5% (inactive).
The same measure for `CC(C)(C)c1ccccc1NC(=O)CN1C(=O)NC2(CCCC2)C1=O`: -11.9% (inactive).
`COc1ccc(S(=O)(=O)N2CCC(C(=O)NCc3ccco3)CC2)cc1C`: the inhibition was -3.78% (inactive).
The same measure for `Cc1occc1C(=O)Nc1nnc(C2CCCCC2)s1`: 60.1% (active); for `Cc1occc1C(=O)Nc1nnc(-c2ccncc2)s1`: 28.4% (inactive); for `S=C(NN=C1CCN(Cc2ccccc2)CC1)NC1CCCCC1`: 9.13% (inactive).
In the case of `Cc1ccc(S(=O)(=O)NCC(=O)N2CCN(c3ccccn3)CC2)cc1` it was -5.02% (inactive); in that of `O=C(Nc1ccc(S(=O)(=O)N2CCCC2)cc1Cl)C1=COCCO1`, -24.5% (inactive); in that of `O=C(CS(=O)(=O)Cc1ccccc1)NCC1CCCO1` (centres undefined), -4.38% (inactive).
The same measure for `CN(C(=O)CSc1nncc2ccccc12)C1CCCCC1`: 69.8% (active).
In the case of `C=CCn1c(SCc2c(C)noc2C)nc2sc3c(c2c1=O)CCC(C)C3` (centres undefined), the inhibition is -12.7% (inactive).
Consider `O=C(CN1C(=O)c2cccc3cccc1c23)Nc1ccccc1`, for which the inhibition was -7.35% (inactive).
In the case of `O=C(Nc1ccc(C(=O)O)cc1)/C(=C\c1ccccc1)NC(=O)c1ccc(Br)cc1`, the inhibition was -9.04% (inactive).
For `Nc1ncc(-c2cc3ccccc3oc2=O)s1`, the inhibition was 85% (active).
`Cn1c(SCC(=O)c2cccs2)nnc1-c1ccco1`: the inhibition is 58.7% (active).
The same measure for `COc1ccc(C2CC(O)(c3ccccc3)Oc3cc(C)cc(C)c32)cc1` (centres undefined): 17.1% (inactive); for `NC(=O)CSc1nnc(NC(=O)c2ccc(Br)o2)s1`: 15.2% (inactive); for `COc1ccc(Cn2c(=S)[nH]c3cc(C(=O)N4CCCCC4)ccc3c2=O)cc1`: -3.58% (inactive).
The same measure for `CCCn1nnc2sc3c(c2c1=O)CCC(C)C3` (centres undefined): 90.4% (active); for `O=C(Nc1ccccc1N1CCCCC1)c1cccc(F)c1`: 16.3% (inactive).
The same measure for `O=C(c1ccc(C(F)(F)F)cc1)C1CCCN(C(=O)c2csnn2)C1` (centres undefined): -1.35% (inactive).
